In PubChem BioAssay (NCATS):
Results filed as inconclusive are left out. Where a call stands in place of a potency, no number is given. Activity calls are given as the source filed them. Unless noted, calls follow the shape of the dose curve; as a rule, active = well fitted curve in either direction with a large enough effect (not every such curve was filed as active); inconclusive = small, poorly fitted or top-dose-only effect, or another doubt; inactive = flat fitted curve, though single readings scatter.

Experiments:
[1] = biological target: Mitogen-activated protein kinase 10 (Mus musculus) (UniProt Q61831); assay: JNK3 AlphaScreen Assay (AID 530); details: JNK3 lysate, c-Jun phosphorylation; series mostly up to 57.1 µM;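 also: kinase came from lysate of stimulated human HepG2 cells; signal reports phosphorylation of biotinylated GST-cJun 1-79 at Ser73 with 10 µM ATP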
Method in brief: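 Activity was read by AlphaScreen after JNK3-containing HepG2 lysate (cytokine pre-activated) phosphorylated biotinylated GST-cJun with 10 uM ATP at room temperature. Phospho-Ser73 cJun antibody with Protein-A acceptor beads provided detection.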

[2] = biological target: 3',5'-cyclic-AMP phosphodiesterase 4B (Homo sapiens) (UniProt Q07343); assay: qHTS Assay for Inhibitors of PDE-IV (AID 607; active = well fitted activation curve with a large enough effect in the main read-out, with a control signal flat, not every such curve was filed as active); details: HEK293 ACTOne CNG channel cells, membrane potential fluorescence; series mostly up to 22.9 µM
Method in brief: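 Cell-based read-out of cAMP via a modified cyclic nucleotide-gated channel and membrane potential dye (535/590 nm) in HEK293 cells expressing PDE4 endogenously. Compounds tested up to 22.9 uM final; 100 uM RO 20-1724 reference.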

[3] = biological target: Cytochrome P450 3A4 (Homo sapiens) (UniProt P08684); assay: qHTS Assay for Inhibitors and Substrates of Cytochrome P450 3A4 (AID 884; active = well fitted curve in the direction sought with a large enough effect; an effect the other way counts as inactive or inconclusive; also: nearly all actives have a fitted effect of over 50% in size; also: potency is read from the fitted curve at half-maximal effect); details: recombinant CYP3A4, Luciferin-PPXE luminescence; series mostly up to 57.1 µM
Method in brief: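 Luminescent readout of luciferin produced by CYP3A4 (20 nM) dealkylation of Luciferin-PPXE, 25 uM (its KM). NADPH-driven reaction ran 60 min at RT after 10 min compound preincubation; data scaled to 57 uM ketoconazole as 100% inhibition.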

[4] = biological target: Cytochrome P450 3A4 (Homo sapiens) (UniProt P08684); assay: qHTS Assay for Activators of Cytochrome P450 3A4 (AID 885; active = well fitted curve in the direction sought with a large enough effect; an effect the other way counts as inactive or inconclusive; also: nearly all actives have a fitted effect of over 65% in size); details: recombinant CYP3A4, Luciferin-PPXE luminescence, 60 min; series mostly up to 57.1 µM
Method in brief: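 Luminescent readout of luciferin formed from 25 uM Luciferin-PPXE (KM level) by 20 nM CYP3A4 in 200 mM KPO4, with 60 min NADPH-driven reaction at room temperature after 10 min compound exposure. Ketoconazole (57 uM) defined 100% inhibition.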

[5] = biological target: Cytochrome P450 2C19 (Homo sapiens) (UniProt P33261); assay: qHTS Assay for Inhibitors and Substrates of Cytochrome P450 2C19 (AID 899; active = well fitted curve in the direction sought with a large enough effect; an effect the other way counts as inactive or inconclusive; also: potency is read from the fitted curve at half-maximal effect; nearly all actives have a fitted effect of over 60% in size); details: recombinant CYP2C19, luciferin-H EGE luminescence; series mostly up to 11.4 µM
Method in brief: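 Signal comes from luciferase acting on luciferin released by CYP2C19-mediated hydroxylation of Luciferin-H EGE, 10uM (KM). Assay mix: 5nM enzyme, 50mM KPO4; 60 min at 37C with NADPH regeneration. Data normalized against 57uM ketoconazole.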

Chain of Cytochrome P450 3A4 (Homo sapiens) (P08684 whole entry, looked up): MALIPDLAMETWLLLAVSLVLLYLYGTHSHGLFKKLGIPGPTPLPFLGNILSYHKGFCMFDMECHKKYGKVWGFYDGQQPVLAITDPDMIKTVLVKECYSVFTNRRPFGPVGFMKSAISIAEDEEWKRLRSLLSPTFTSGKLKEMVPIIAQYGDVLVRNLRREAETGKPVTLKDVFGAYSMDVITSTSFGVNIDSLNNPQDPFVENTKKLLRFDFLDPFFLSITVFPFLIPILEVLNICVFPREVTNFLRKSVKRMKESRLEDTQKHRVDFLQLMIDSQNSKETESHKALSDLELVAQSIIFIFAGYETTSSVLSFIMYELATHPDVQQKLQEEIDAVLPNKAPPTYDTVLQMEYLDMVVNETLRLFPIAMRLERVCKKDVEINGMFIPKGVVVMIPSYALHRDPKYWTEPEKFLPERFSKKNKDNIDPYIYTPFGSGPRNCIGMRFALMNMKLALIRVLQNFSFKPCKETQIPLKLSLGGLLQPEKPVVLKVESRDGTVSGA
Chain of 3',5'-cyclic-AMP phosphodiesterase 4B (Homo sapiens) (Q07343 whole entry, looked up): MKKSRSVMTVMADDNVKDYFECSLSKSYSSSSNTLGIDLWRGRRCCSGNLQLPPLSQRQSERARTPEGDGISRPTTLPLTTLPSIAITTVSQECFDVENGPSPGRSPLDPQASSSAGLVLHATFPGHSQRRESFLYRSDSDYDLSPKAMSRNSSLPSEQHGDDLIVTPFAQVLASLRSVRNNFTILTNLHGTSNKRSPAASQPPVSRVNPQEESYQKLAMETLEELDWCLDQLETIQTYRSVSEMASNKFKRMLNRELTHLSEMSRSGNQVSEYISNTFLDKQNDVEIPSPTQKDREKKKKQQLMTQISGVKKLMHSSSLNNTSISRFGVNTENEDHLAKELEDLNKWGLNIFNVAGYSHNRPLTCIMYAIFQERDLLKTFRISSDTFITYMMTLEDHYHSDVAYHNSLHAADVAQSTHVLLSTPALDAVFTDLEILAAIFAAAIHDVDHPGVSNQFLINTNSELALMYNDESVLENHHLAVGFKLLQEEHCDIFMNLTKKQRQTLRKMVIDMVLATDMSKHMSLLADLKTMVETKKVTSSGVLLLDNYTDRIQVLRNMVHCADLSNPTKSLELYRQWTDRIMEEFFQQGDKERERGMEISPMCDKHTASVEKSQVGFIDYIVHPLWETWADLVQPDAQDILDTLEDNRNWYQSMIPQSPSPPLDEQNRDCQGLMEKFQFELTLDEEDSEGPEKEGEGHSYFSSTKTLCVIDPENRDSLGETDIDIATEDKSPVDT
Chain of Cytochrome P450 2C19 (Homo sapiens) (P33261 whole entry, looked up): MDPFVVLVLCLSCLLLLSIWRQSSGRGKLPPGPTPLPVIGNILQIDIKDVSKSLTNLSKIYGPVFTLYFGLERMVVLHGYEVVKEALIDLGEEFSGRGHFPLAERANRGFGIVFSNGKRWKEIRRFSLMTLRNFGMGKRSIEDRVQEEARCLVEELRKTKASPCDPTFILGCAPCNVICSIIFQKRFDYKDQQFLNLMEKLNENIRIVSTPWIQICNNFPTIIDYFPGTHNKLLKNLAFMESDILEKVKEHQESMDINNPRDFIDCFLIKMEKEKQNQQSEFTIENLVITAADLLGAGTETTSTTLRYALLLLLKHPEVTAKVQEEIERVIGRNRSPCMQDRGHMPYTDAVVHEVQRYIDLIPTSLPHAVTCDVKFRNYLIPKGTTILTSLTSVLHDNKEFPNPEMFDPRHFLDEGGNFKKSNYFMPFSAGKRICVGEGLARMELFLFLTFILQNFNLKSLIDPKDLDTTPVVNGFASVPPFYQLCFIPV

COC(=O)[C@@]1(Cc2ccccc2)[C@H]2c3cc(C(=O)N(C)C)n(Cc4cc(C)n(C)n4)c3C[C@H]2CN1C(=O)c1ccccc1
outcome [1]: inactive | outcome [2]: inactive

COC(=O)C1(CC(C)C)C=C2C(=C(C)C(=O)C2C)CN1 (stereo not drawn)
outcome [1]: inactive | outcome [2]: inactive

COCCNC(=O)[C@H](C)[C@@H]1C[C@@]1(C)[C@@H](NC(=O)OCc1ccccc1)c1ccccc1
outcome [1]: inactive | outcome [2]: inactive | Potency [3]: 7.94 µM (active) | Potency [4]: inactive | Potency [5]: 3.16 µM (active)

COC(=O)[C@@]1(Cc2ccc(OC)cc2)[C@H]2c3cc(C(=O)N4CCCC4)n(Cc4ccc(OC(F)(F)F)cc4)c3C[C@H]2CN1C(=O)c1ccccc1
outcome [1]: inactive | outcome [2]: inactive

CC(=O)N1CC=CC1(CC(C)C)C(=O)O (stereo not drawn)
outcome [1]: inactive | Potency [3]: inactive

COC(=O)[C@@]1(Cc2ccc(OC)cc2)[C@H]2c3cc(C(=O)N(C)C)n(Cc4ccc(OC)c(OC)c4)c3C[C@H]2CN1C(=O)c1ccccc1
outcome [1]: inactive | outcome [2]: inactive

C=C(CC1([C@@H](NP(=O)(c2ccccc2)c2ccccc2)[C@H]2C[C@@H]2CCCC)CC1)c1ccccc1
outcome [1]: inactive | outcome [2]: inactive | Potency [3]: 1.58 µM (active) | Potency [4]: inactive

COC(=O)[C@@]1(Cc2ccc(F)cc2)[C@H]2c3cc(C(=O)N4CCCC4)n(CCc4c[nH]c5ccc(OC)cc45)c3C[C@H]2CN1C(=O)c1ccccc1
outcome [1]: inactive | outcome [2]: inactive | Potency [4]: inactive | Potency [5]: 7.94 µM (active)

COCCNC(=O)C1(CC(C)C)C=CCN1C(C)=O (stereo not drawn)
outcome [1]: inactive | Potency [3]: inactive

COCCNC(=O)[C@H](C)[C@H]1C[C@]1(C)[C@H](NC(=O)OCc1ccccc1)c1ccccc1
outcome [1]: inactive | outcome [2]: inactive | Potency [3]: 3.16 µM (active)
